# From the supplement of paper PMC7393113
# Where “and” joins values, the source holds several entries; their conditions need not be identical. Equal entries are not always repeated. Structures can show the parent of a compound that is named as a salt. ± gives the standard deviation of the averaged measurements.
# Test system: iBMDM (immortalised mouse bone-marrow-derived macrophages), LPS-stimulated
# Test: mitochondrial superoxide (MitoSOX fluorescence) fold increase over unstimulated control; higher = more LPS-induced mitochondrial ROS (less inhibition)
# Settings: inhibitor concentration: 500 nM, LPS: 100 ng/ml
# How it was run: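 Immortalised mouse bone-marrow-derived macrophages in black 96-well plates were kept in phenol-red-free 1% FCS/DMEM for 20 h, pretreated 30 min with kinase inhibitors (500 nM), loaded with 1 μM MitoSox for 10 min and then given LPS (100 ng/ml). Fluorescence at excitation/emission 510/580 nm was read on a ClarioStar plate reader every 60 min for 4 h, with wells in triplicate. Mitochondrial superoxide is given as fold induction over untreated macrophages, averaged across replicates.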
SMILES,mitochondrial superoxide (time after LPS: 1 h),mitochondrial superoxide (time after LPS: 2 h),mitochondrial superoxide (time after LPS: 4 h)
CC(C)(C)n1nc(-c2ccc(Cl)cc2)c2c(N)ncnc21,1.11 ± 0.019,1.23 ± 0.074,1.31 ± 0.079
CS(=O)(=O)CCNCc1ccc(-c2ccc3ncnc(Nc4ccc(OCc5cccc(F)c5)c(Cl)c4)c3c2)o1,1.6 ± 0.073,1.72 ± 0.07,1.89 ± 0.18
COc1cc2nccc(Oc3ccc(NC(=O)C4(C(=O)Nc5ccc(F)cc5)CC4)cc3)c2cc1OC,1.41 ± 0.041,1.43 ± 0.017,1.51 ± 0.029
O=c1c(O)c(-c2ccc(O)c(O)c2)oc2cc(O)cc(O)c12 [Quercetin],1.31 ± 0.046,1.35 ± 0.071,1.43 ± 0.063
CNC(=O)c1nn(C)c2c1C(C)(C)Cc1cnc(Nc3ccc(N4CCN(C)CC4)cc3)nc1-2,1.31 ± 0.016,1.38 ± 0.086,1.64 ± 0.064
O=S(=O)(NCCNCC=Cc1ccc(Br)cc1)c1cccc2cnccc12,1.01 ± 0.063,1.15 ± 0.074,1.28 ± 0.07
Cc1ccc(-n2nc(C(C)(C)C)cc2NC(=O)Nc2ccc(OCCN3CCOCC3)c3ccccc23)cc1 [BIRB 796 (Doramapimod)],0.987 ± 0.051,1.11 ± 0.024,1.22 ± 0.032
Oc1ccc(Nc2nc(-c3ccc(Cl)cc3)cs2)cc1,1.47 ± 0.039,1.56 ± 0.01,1.71 ± 0.11
Cn1c(=O)c(F)c(Nc2ccc(I)cc2F)c2c(=O)n(C[C@@H](O)CO)cnc21,1.36 ± 0.021,1.39 ± 0.028,1.51 ± 0.055
Cn1cc(-c2ccc3nnc(Sc4ccc5ncccc5c4)n3n2)cn1,1.33 ± 0.036,1.4 ± 0.04,1.525 ± 0.0078
CCc1cc(Nc2nccc(-c3c(-c4ccc(OC)c(C(=O)Nc5c(F)cccc5F)c4)nc4ccccn34)n2)c(OC)cc1N1CCC(N2CCN(S(C)(=O)=O)CC2)CC1,1.3 ± 0.016,1.4 ± 0.079,1.5 ± 0.03
CNC(=O)c1cc(COc2nnc(Nc3ccc(Cl)cc3)c3ccoc23)ccn1 [Telatinib],1.23 ± 0.036,1.33 ± 0.051,1.38 ± 0.11
CCc1nc(-c2cccc(C)c2)c(-c2ccnc(NC(=O)c3ccccc3)c2)s1,1.17 ± 0.028,1.17 ± 0.022,1.18 ± 0.04
COc1ccc2cc(-c3nc(-c4ccc([S+](C)[O-])cc4)[nH]c3-c3ccncc3)ccc2c1 (stereo not drawn) [Tie2 kinase inhibitor],0.981 ± 0.069,1.09 ± 0.058,1.19 ± 0.036
O=C(O)c1ccc(Nc2ncc3c(n2)-c2ccc(Cl)cc2C(c2c(F)cccc2F)=NC3)cc1,1.37 ± 0.045,1.45 ± 0.044,1.46 ± 0.052
Cn1c(Nc2ccc(C(F)(F)F)cc2)nc2cc(Oc3ccnc(-c4ncc(C(F)(F)F)[nH]4)c3)ccc21,1.13 ± 0.08,1.2 ± 0.097,1.33 ± 0.066
COc1cc2nccc(Oc3ccc(NC(=O)Nc4ccc(F)cc4F)c(F)c3)c2cc1OC,1.13 ± 0.036,1.27 ± 0.071,1.28 ± 0.13
CC(C)(O)CC(=O)NCCn1ccc2ncnc(Nc3ccc(Oc4cccc(C(F)(F)F)c4)c(Cl)c3)c21,1.14 ± 0.019,1.37 ± 0.12,1.62 ± 0.14
OCCn1cc(-c2ccc3c(c2)CC/C3=N\O)c(-c2ccncc2)n1,1.36 ± 0.044,1.45 ± 0.064,1.49 ± 0.02
CNC(=O)c1cc(Oc2ccc(NC(=O)Nc3ccc(Cl)c(C(F)(F)F)c3)cc2)ccn1 [Sorafenib],1.48 ± 0.09,1.45 ± 0.032,1.66 ± 0.029
C[C@@H](Oc1cc(-n2cnc3ccc(CN4CCN(C)CC4)cc32)sc1C(N)=O)c1ccccc1C(F)(F)F,1.12 ± 0.059,1.22 ± 0.025,1.35 ± 0.048
CS(=O)(=O)N1CCc2c(-c3cnc(N)nc3)nc(N3CCOCC3)nc21,1.31 ± 0.047,1.48 ± 0.024,1.55 ± 0.025

SMILES,mitochondrial superoxide (time after LPS: 1 h),mitochondrial superoxide (time after LPS: 2 h),mitochondrial superoxide (time after LPS: 4 h)
Oc1cccc(-c2nc(N3CCOCC3)c3oc4ncccc4c3n2)c1,1.61 ± 0.025,1.62 ± 0.03,1.685 ± 0.012
O=C(NOCC1CC1)c1ccc(F)c(F)c1Nc1ccc(I)cc1Cl,1.57 ± 0.11,1.59 ± 0.071,1.9 ± 0.1
O=Nc1c(-c2c(O)[nH]c3cc(Br)ccc23)[nH]c2ccccc12,1.3 ± 0.081,1.43 ± 0.041,1.64 ± 0.067
CC(C)NC[C@@H](C(=O)N1CCN(c2ncnc3c2[C@H](C)C[C@H]3O)CC1)c1ccc(Cl)cc1,1.25 ± 0.045,1.49 ± 0.11,1.7 ± 0.094
C[C@@H]1COC(Nc2ccc3ncnc(Nc4ccc(OCc5nccs5)c(Cl)c4)c3c2)=N1 [Varlitinib],1.3 ± 0.019,1.39 ± 0.09,1.69 ± 0.08
Cc1ncc(-c2ccnc(Nc3ccc(S(C)(=O)=O)cc3)n2)n1C(C)C,1.36 ± 0.052,1.46 ± 0.063,1.6 ± 0.11
COc1cc(Nc2nc3ccccc3nc2NS(=O)(=O)c2ccc(NC(=O)c3ccc(C)c(OC)c3)cc2)cc(OC)c1,1.17 ± 0.022,1.23 ± 0.06,1.33 ± 0.061
NC1(Cc2ccc(Cl)cc2)CCN(c2ncnc3[nH]ccc23)CC1,1.31 ± 0.037,1.43 ± 0.058,1.68 ± 0.021
CN(C)Cc1cccc(N=C(c2ccccc2)c2c(O)[nH]c3cc(C(=O)N(C)C)ccc23)c1,1.11 ± 0.069,1.141 ± 0.011,1.31 ± 0.037
NC(=O)c1ccc(N(C(N)=O)c2c(F)cccc2F)nc1-c1ccc(F)cc1F,1.2 ± 0.026,1.27 ± 0.087,1.327 ± 0.0024
COc1cc(N2CCC(N3CCN(C)CC3)CC2)ccc1Nc1ncc(Cl)c(Nc2ccccc2S(=O)(=O)C(C)C)n1,1.24 ± 0.068,1.3 ± 0.019,1.47 ± 0.04
Cn1cc(-c2ccc3nnc(C(F)(F)c4ccc5ncccc5c4)n3n2)cn1,1.4 ± 0.062,1.44 ± 0.015,1.5 ± 0.019
CN(C)C1CCN(C(=O)c2ccc(NC(=O)Nc3ccc(-c4nc(N5CCOCC5)nc(N5CCOCC5)n4)cc3)cc2)CC1,1.1 ± 0.061,1.29 ± 0.014,1.58 ± 0.095
CNC(=O)c1cc(Oc2ccc(NC(=O)Nc3cc(C(C)(C)C)nn3-c3ccc4ncccc4c3)c(F)c2)ccn1 [DCC-2036 (Rebastinib)],1.17 ± 0.012,1.33 ± 0.075,1.6 ± 0.03
Cc1ccc(Nc2nccc(N(C)c3ccc4c(C)n(C)nc4c3)n2)cc1S(N)(=O)=O,1.46 ± 0.059,1.563 ± 0.0056,1.65 ± 0.11
Cc1ccc(NC(=O)c2ccc(CN3CCN(C)CC3)cc2)cc1Nc1nccc(-c2cccnc2)n1 [Imatinib Mesylate (STI571)],1.626 ± 0.013,1.76 ± 0.045,1.72 ± 0.03
CCCCCCCCc1ccc(CCC(N)(CO)CO)cc1 [Fingolimod (FTY720) HCl],1.15 ± 0.043,1.19 ± 0.071,1.31 ± 0.038
CN(C[C@@H]1COCCO1)S(=O)(=O)Nc1ccc2ccc3ncc(-c4cnn(C)c4)cc3c(=O)c2c1,1.26 ± 0.029,1.51 ± 0.054,1.76 ± 0.048
Cc1ccc(NC(=O)c2ccc(CN3CCN(C)CC3)cc2)cc1Nc1nc(-c2cccnc2)cs1 [Masitinib (AB1010)],1.44 ± 0.013,1.52 ± 0.067,1.72 ± 0.12
COc1cc2nccc(Oc3ccc(NC(=O)Nc4cc(C)on4)c(Cl)c3)c2cc1OC [Tivozanib (AV-951)],1.14 ± 0.031,1.17 ± 0.037,1.24 ± 0.024
Cc1ccc(C(=O)Nc2ccc(CN3CCN(C)CC3)c(C(F)(F)F)c2)cc1C#Cc1cnc2cccnn12,1.08 ± 0.068,1.13 ± 0.014,1.23 ± 0.048
CC(C)(C)c1cnc(CSc2cnc(NC(=O)C3CCNCC3)s2)o1,1.32 ± 0.035,1.43 ± 0.017,1.5 ± 0.14

SMILES,mitochondrial superoxide (time after LPS: 1 h),mitochondrial superoxide (time after LPS: 2 h),mitochondrial superoxide (time after LPS: 4 h)
CCN1C(=CC(C)=O)Sc2ccc(OC)cc21,1.417 ± 0.014,1.44 ± 0.089,1.63 ± 0.1
Cc1cc(CN2CCN(c3c(Br)cnc4nc(-c5ccc(N6CCN(C)CC6)cc5)[nH]c34)CC2)no1,1.27 ± 0.038,1.4 ± 0.019,1.68 ± 0.13
CC[C@@H]1C(=O)N(C)c2cnc(Nc3ccc(C(=O)NC4CCN(C)CC4)cc3OC)nc2N1C1CCCC1,1.14 ± 0.063,1.19 ± 0.038,1.39 ± 0.028
C=CC(=O)Nc1cc2c(Nc3ccc(F)c(Cl)c3)ncnc2cc1OCCCN1CCOCC1 [Canertinib (CI-1033)],1.59 ± 0.093,1.55 ± 0.14,1.87 ± 0.084
Cc1cc(O)c2c(c1)C(=O)c1cccc(O)c1C2=O [Chrysophanic Acid],1.29 ± 0.11,1.36 ± 0.097,1.48 ± 0.022
CCOc1cc2ncc(C#N)c(Nc3ccc(OCc4ccccn4)c(Cl)c3)c2cc1NC(=O)/C=C/CN(C)C [Neratinib (HKI-272)],1.06 ± 0.1,1.19 ± 0.14,1.27 ± 0.092
Cc1c(NC(=O)OC[C@@H]2COCCN2)cn2ncnc(Nc3ccc4c(cnn4Cc4cccc(F)c4)c3)c12,1.57 ± 0.034,1.74 ± 0.077,1.9 ± 0.045
CC(C)(C)c1cc(/C=C(\C#N)C(N)=S)cc(C(C)(C)C)c1O [Tyrphostin AG 879],1.37 ± 0.06,1.42 ± 0.037,1.61 ± 0.037
N#CC[C@H](C1CCCC1)n1cc(-c2ncnc3[nH]ccc23)cn1,1.19 and 1.09,1.29 and 1.15,1.35 and 1.29
OCCn1cc(-c2cnc3nnn(Cc4ccc5ncccc5c4)c3n2)cn1,1.37 ± 0.059,1.41 ± 0.018,1.498 ± 0.0039
O=C(Nc1ccc(OC(F)(F)F)cc1)c1sccc1NCc1ccnc2ccccc12,1.21 ± 0.044,1.2 ± 0.067,1.25 ± 0.031
Cc1cc(Nc2ncc(Cl)c(Nc3ccccc3S(=O)(=O)C(C)C)n2)c(OC(C)C)cc1C1CCNCC1,1.2 ± 0.013,1.32 ± 0.033,1.39 ± 0.024
O=C1NC(=O)/C(=C/c2cccc(C(F)(F)F)c2)S1,1.27 ± 0.052,1.35 ± 0.074,1.53 ± 0.05
O=C(c1ccc(/C=C/c2n[nH]c3ccccc23)cc1)N1CCNCC1,1.09 ± 0.063,1.19 ± 0.067,1.33 ± 0.035
CNC(=O)c1cc(Oc2ccc(NC(=O)Nc3ccc(Cl)c(C(F)(F)F)c3)cc2)ccn1 [Sorafenib Tosylate],1.6 ± 0.039,1.68 ± 0.099,1.73 ± 0.077
CCc1cnn2c(NCc3ccc[n+]([O-])c3)cc(N3CCCC[C@H]3CCO)nc12,1.28 ± 0.066,1.33 ± 0.055,1.63 ± 0.066
COc1cc(CCc2cc(NC(=O)c3ccc(N4CC(C)NC(C)C4)cc3)n[nH]2)cc(OC)c1 (stereo not drawn),1.26 ± 0.04,1.42 ± 0.032,1.53 ± 0.092
C=CC(=O)Nc1cccc(Nc2nc(Nc3ccc(N4CCN(C(C)=O)CC4)cc3OC)ncc2C(F)(F)F)c1,1.49 ± 0.069,1.49 ± 0.063,1.65 ± 0.12
CCNC(=O)Nc1ccc(-c2nc3c(c(N4CCOC[C@@H]4C)n2)CCN(C2COC2)C3)cc1,1.42 ± 0.045,1.6 ± 0.039,1.68 ± 0.062
CNC(=O)c1ccc(-c2cnc3ncc(Cc4ccc5ncccc5c4)n3n2)cc1F,1.12 ± 0.033,1.36 ± 0.16,1.58 ± 0.14
COc1cc2ncnc(Nc3cccc(Cl)c3)c2cc1OC [AG-1478 (Tyrphostin AG-1478)],1.11 ± 0.082,1.54 ± 0.039,1.65 ± 0.057
C[C@@H]1CCN(C(=O)CC#N)C[C@@H]1N(C)c1ncnc2[nH]ccc12,1.12 and 1.28,1.21 and 1.4,1.3 and 1.58
